Assay outcomes as filed in PubChem BioAssay.
GPR151 activ: activates the human receptor GPR151; Q8TDV0; PathHunter beta-arrestin GPR151 cells, luminescence; activation, % at 11.2 µM; hit rate 1% among 650,000; AID 1508602; in the data active = activation above about 4.9%;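 also: 0% = median of compound wells and 100% = cells with positive control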
MITF primary: inhibitors of human MITF; O75030; AlphaScreen MITF homodimerization, bead proximity signal; inhibition, % at 2.6 µM; hit rate 0.91% among 650,000; in the data active = inhibition above about 50%;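 also: 0% = vehicle wells with protein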
TEAD-YAP block: TEAD-YAP interaction inhibition; HEK-TIYL cells, TEAD-Gal4/YAP UAS-luciferase luminescence; inhibition, % at 9.12 µM; hit rate 1.4% among 640,000; in the data active = inhibition above about 32%;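 also: 0% = median of test compound wells and 100% = reference inhibitor wells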
FBW7 act: activators of human E3 ligase FBW7; Q969H0; AlphaScreen FBW7–phospho-cyclin E peptide binding, activator screen; normalized activity (activation), % at 26.1 µM; hit rate 0.13% among 650,000; in the data active = normalized activity above about 1.9%;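 also: purified mutant Fbw7 with reduced substrate affinity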
* marks the source's active call; other numbers are inactive results. Compounds with a hit are over-represented: about 3.5% of the library has one in this group of screens.

Screening CCN(CC)C(=O)C1CCCN(c2nc(NCCOc3ccccc3)c3ncn(Cc4ccc(C(F)(F)F)cc4)c3n2)C1 (stereo not given) returned GPR151 activ 0, MITF primary 10, TEAD-YAP block 0 and FBW7 act 0.
Screening Cc1nc2sccn2c1CN1CCN(CCc2ccccc2)C(CCO)C1 (stereo not given) returned GPR151 activ -2, MITF primary 19, TEAD-YAP block -5 and FBW7 act 0.
For Cc1nn(C)c(C)c1-c1nc(NCCN(C(C)C)C(C)C)c2ncn(C(C)C)c2n1 the results were GPR151 activ 3, MITF primary 6, TEAD-YAP block 4 and FBW7 act 0.
`CC(=O)N1CCc2c(sc(NC(=O)c3ccc4c(c3)OCCO4)c2C#N)C1` gave GPR151 activ 2, MITF primary -5, TEAD-YAP block 40* and FBW7 act 0.
For N#Cc1cc2cc3c(cc2nc1SCC(=O)NCc1ccccc1)OCCO3 the results were GPR151 activ 2, MITF primary 11, TEAD-YAP block 36* and FBW7 act 0.
Screening COc1cc(SC)ccc1C(=O)N1CCN(c2ccccc2OC)CC1 returned GPR151 activ 0, MITF primary 18, TEAD-YAP block 56* and FBW7 act 1.
For O=C(c1cccc(OC2CCN(CC3CC=CCC3)CC2)c1)N1CCOCC1 (stereo not given) the results were GPR151 activ 0, MITF primary -1, TEAD-YAP block 4 and FBW7 act 0.
CC(=N/NC(=O)c1ccc(C)cc1)/C(C)=N/O was read as GPR151 activ -2, MITF primary -1, TEAD-YAP block 71* and FBW7 act 0.
`CCOC(=O)c1ccc(N2C(=O)/C(=C\c3ccco3)C(C(=O)OC)=C2C)cc1` gave GPR151 activ -1, MITF primary 67*, TEAD-YAP block 8 and FBW7 act 0.
Screening CCC(=O)n1c(=O)oc2ccc(Cl)cc21 returned GPR151 activ 0, MITF primary -11, TEAD-YAP block -10 and FBW7 act 0.
`O=C(c1ccc(S(=O)(=O)c2ccc(F)cc2)c([N+](=O)[O-])c1)N1CCCCCC1` gave GPR151 activ 0, MITF primary -4, TEAD-YAP block 34* and FBW7 act 0.
Screening O=C(O)CCc1ccc(-c2cnn3c(N4CCC(O)CC4)ccnc23)cc1 returned GPR151 activ -1, MITF primary 7, TEAD-YAP block 37* and FBW7 act 0.
`CCCc1nc(SCC(=O)Nc2nc(C)cs2)c2ccccc2n1` gave GPR151 activ 0, MITF primary 14, TEAD-YAP block -1 and FBW7 act 0.
O=C(Nc1ccc(Br)cc1)C1C(=O)NC23CCCCC2C1c1ccccc1O3 (stereo not given) was read as GPR151 activ 1, MITF primary 3, TEAD-YAP block -14 and FBW7 act 0.
`CC1(C)c2ccccc2N(CC(=O)NCc2ccccc2)C12C=Cc1cc([N+](=O)[O-])ccc1O2` (stereo not given) gave GPR151 activ 0, MITF primary 3, TEAD-YAP block 3 and FBW7 act 0.
O=C1NCCN(CC2CCCCC2)C1CC(=O)N1CCCCO1 (stereo not given) was read as GPR151 activ 0, MITF primary -11, TEAD-YAP block -2 and FBW7 act 0.
Screening CC1=C(C(=O)Nc2ccc(F)cc2)C(c2ccsc2)C2=C(CC(C)(C)CC2=O)N1 (stereo not given) returned GPR151 activ 1, MITF primary -15, TEAD-YAP block -7 and FBW7 act 0.
`Cc1ccnc(NC(c2ccc(F)cc2)c2ccc3cccnc3c2O)c1` (stereo not given) gave GPR151 activ -1, MITF primary 17, TEAD-YAP block 73* and FBW7 act -2.
Screening CCOc1ccccc1NC(=O)CCc1nnc2ccc(N3CCCCC3)nn12 returned GPR151 activ -2, MITF primary 12, TEAD-YAP block 6 and FBW7 act 0.
`COc1ccc(NC(=O)CC(C)S(=O)(=O)c2ccc3c(c2)OCC(=O)N3)cc1` (stereo not given) gave GPR151 activ 4, MITF primary 11, TEAD-YAP block 4 and FBW7 act 0.
COc1ccc(NC(=O)c2ccc(NC(=O)c3ccc(NC(=O)c4cccc(C)c4)cc3)cc2)cc1 was read as GPR151 activ 2, MITF primary -2, TEAD-YAP block 2 and FBW7 act 0.
`O=C(COC(=O)c1ccc2c(c1)C(=O)N(c1cc(Cl)ccc1Cl)C2=O)c1cccc([N+](=O)[O-])c1` gave GPR151 activ 0, MITF primary -4, TEAD-YAP block 5 and FBW7 act 0.
`NC(=O)c1cncc(-c2cc(F)c3c(c2)CC(CNC(=O)C2CCCO2)O3)c1` (stereo not given) gave GPR151 activ 1, MITF primary 6, TEAD-YAP block -3 and FBW7 act 0.
Nc1c(N2CCCC2)cc(O)c2c1C(=O)c1ccccc1C2=O was read as GPR151 activ -2, MITF primary 77*, TEAD-YAP block -55 and FBW7 act 0.
Cn1ncc(-c2ccnc(Nc3ccc(N4CCOCC4)cc3)c2)c1N was read as GPR151 activ 0, MITF primary 0, TEAD-YAP block 35* and FBW7 act 0.
Screening COc1ccc(-c2cc3nc(C)cc(N)n3n2)cc1 returned GPR151 activ -9, MITF primary 5, TEAD-YAP block 74* and FBW7 act 0.
`COc1ccc(CCNc2cc(Nc3ccnn3C)ncn2)cc1` gave GPR151 activ 4, MITF primary 12, TEAD-YAP block 15 and FBW7 act 0.
`COc1cc(-c2cnc3ccc(NCCCO)nn23)ccc1O` gave GPR151 activ 0, MITF primary 8, TEAD-YAP block 75* and FBW7 act 0.
For OCCN1CCN(Cc2c3ccccc3cc3ccccc23)CC1 the results were GPR151 activ -1, MITF primary 11, TEAD-YAP block 13 and FBW7 act 1.
Screening O=C(CSc1nc2ccccc2c(=O)n1CC1CCCO1)c1ccccc1 (stereo not given) returned GPR151 activ 0, MITF primary 1, TEAD-YAP block 4 and FBW7 act 0.
For O=C1C2C(c3ccc(Br)cc3)OC3(C(=O)c4ccccc4C3=O)C2C(=O)N1c1ccccc1C(F)(F)F (stereo not given) the results were GPR151 activ 1, MITF primary -11, TEAD-YAP block 1 and FBW7 act 0.
Cc1ccc(N2CCN(C(=O)c3cc4cc(Br)ccc4oc3=O)CC2)cc1C was read as GPR151 activ -1, MITF primary 7, TEAD-YAP block -1 and FBW7 act 0.
`CCOC(=O)C1=C(C)NC2=C(C(=O)CCC2)C1c1cc2c(cc1[N+](=O)[O-])OCO2` (stereo not given) gave GPR151 activ -1, MITF primary 8, TEAD-YAP block 23 and FBW7 act 0.
O=c1c(O)cccc2cc(O)c(O)c(O)c12 was read as GPR151 activ 3, MITF primary 90*, TEAD-YAP block -6 and FBW7 act 0.
`O=C(CNc1cccc2ccccc12)N/N=C/c1ccccc1O` gave GPR151 activ 1, MITF primary 10, TEAD-YAP block 12 and FBW7 act 0.
